According to the supplement of paper PMC11417369:
± gives the standard deviation of the averaged measurements. In all, about 25,000 sequences were measured (“ln(normalized median fluorescence intensity)”: median about 8.6, highest 2% from about 10 on). The sample holds the highest values, similar sequences and a random draw of the others, so the mix is not that of the screen.

These sequences were tested on PfAP2-EXP AP2 domain (GST-tagged) (assay: gcPBM binding intensity (ln(normalized median fluorescence intensity)); higher = stronger DNA binding).
Outline: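 In this array assay, P. falciparum DNA-binding domains with a GST tag, expressed in E. coli, were applied for 1 h to primer-extended double-stranded 36-bp intergenic genomic probes and negative controls on an Agilent 4 × 180k array. Bound protein was visualised with Alexa488 anti-GST antibody at 488 nm. Binding intensity is the highest Masliner-normalised natural-log median intensity across replicate spots of either probe orientation.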

Sequence	gcPBM binding intensity (ln)
AAATATATAATACATATGTAATATGCATATATATAT [GTGCAC_negctrl_site450]	9.72 ± 0.16
ACTAATTACTATAAAACACACATATATTTATTTATA [CACACA_site7263]	8.51 ± 0.34
ATCAAAGATAAATTTACACACATATAAATATAAATA [CACACA_site7409]	8.44 ± 0.56
TTATATTAAACAAACACACACATATATATATATATA [CACACA_site2382]	10.1 ± 0.47
CACCCACTAATAAACACACACATATATATATATATA [CACACA_site389]	10.2 ± 0.35
CTACATAAAAAAATATGTACATATATATATATATAT [XGTACX_site667]	10 ± 0.46
TATTGTTATTAAAAATGTACATATAAATTTCTTATT [XGTACX_site1409]	8.32 ± 0.33
AAATCGAACAAATTATGTACTAAAAAAAAAATTTAT [XGTACX_site6399]	8.39 ± 0.4
ATAAATATAGGACACACACACATATTATATATATAT [CACACA_site5658]	9.65 ± 0.12
AACTTTTAGAAGAACACACACATATAGATTATGACC [CACACA_site6256]	8.8 ± 0.26
CAGACATATTAAAAGAGTACATATATATATATATAT [XGTACX_site1158]	10.3 ± 0.28
TATATAATTGTCTTCACACACACATATATATATATA [CACACA_site2744]	10 ± 0.3
ATCTCTTATATATTCACACACATATATATAATTATA [CACACA_site1502]	8.85 ± 0.42
TCTTTATTATTCGCCACACACATATAAATATAAATA [CACACA_site7441]	8.88 ± 0.38
ATAGGTAATAATAATACACACGGTGAAATATAGATG [CACACA_site9336]	8.88 ± 0.47
AAAAGTCTTCAAATTTGTACATATATATATATATAT [XGTACX_site3404]	10.29 ± 0.092
ATTTAGTATTCGAAACGTACACATATATATATATAT [XGTACX_site3910]	10.2 ± 0.4
AGGTACTTTTTTAAAACACACATATAATAAATACAC [CACACA_site4730]	8.84 ± 0.28
GGAACAAATAATATCACACATATATATATATATATA [CACACA_site5670]	10.3 ± 0.23
TAATAAAAAAAGTGCACACACATAATATATATATAT [CACACA_site3340]	9.74 ± 0.28
TTTATATGTATTAAGTGTACACATATAATGTATTTT [XGTACX_site16]	8.71 ± 0.014
GAATATTAAACAAACACACACACATATATATATATA [CACACA_site3382]	10.1 ± 0.32
AAGCATAAAGTATATAGTACATATATATATATATAT [XGTACX_site2945]	10.2 ± 0.26

Sequence	gcPBM binding intensity (ln)
AATATAATATACATATGTACATATATATATATATAT [XGTACX_site8218]	10 ± 0.32
TATTTTTAAATATAAAGTACTTATATTAACTACGAA [XGTACX_site1524]	8.27 ± 0.29
TTTTTTTTTTTTTTGGGTACATAATAATAACAAGTG [XGTACX_site1034]	8.28 ± 0.32
AGAAATGAAATATACACACATACATATATACATATA [CACACA_site4033]	8.49 ± 0.27
AGAAACCTTGTTAGTTAGCATATATATATATATATA [CACACA_negctrl_site372]	10.2 ± 0.49
ATGATGTGCAAGAGTAGTACACAATTTTGGGTTTAT [XGTACX_site501]	8.76 ± 0.39
TATATATATATATATTGTACTTTATATGTTCTTATA [XGTACX_site7545]	10.3 ± 0.11
TCCCTAGTATACCTTAGTACATATATTATTTTGCAC [XGTACX_site2174]	8.98 ± 0.11
AATAAATTAATTTTGGGTACATATATATATATATAT [XGTACX_site3807]	10.2 ± 0.23
TTATTATATTAAAATTGTACTTGCTTTCAATATGAT [XGTACX_site5305]	8.23 ± 0.35
TCTGGATTGGATTACAAGAAAATAAAATATAAAATA [CACACA_negctrl_site122]	8.38 ± 0.4
AATGATAAATAAAAAGCATGCAACAAATAAAAATAA [TGCATGCA_site453]	9.84 ± 0.22
TACATTCTAATAATTGCACACTGGTTATTAAAAGGA [CACACA_site1614]	8.4 ± 0.29
AGAGGCCAGCTTTCTCTTCTAAACATGTACAAAAAT [GTGCAC_negctrl_site98]	8.63 ± 0.49
AACACATACAGATATGCACACATTTTATTCCATTAT [CACACA_site5565]	8.84 ± 0.34
ATACACAAATGCATACGTACATATATATATATATAT [XGTACX_site3504]	10.2 ± 0.33
AACGCACATATATTTATGTATATATATATATATATA [GTGCAC_negctrl_site478]	10.2 ± 0.31
ATTATATATAAATATACACACATATATAAAATACAT [CACACA_site5298]	8.39 ± 0.28
AAAGGATATAGACACACACACACATATATATATATA [CACACA_site2200]	10.2 ± 0.14
GTCTATTCAAAAAAGTGTACGGACATATAAACATAC [XGTACX_site6516]	9.04 ± 0.28
TCTTTTAAACAGTACACACACACATCTATATTTATA [CACACA_site6559]	8.755 ± 0.078
ATTTATATTCCAATATGTACATATTTTCGTATAACC [XGTACX_site8507]	8.88 ± 0.35
AGGAAAAAAGAAAAAACACACATAAATATATATATA [CACACA_site3085]	9.64 ± 0.23

Sequence	gcPBM binding intensity (ln)
TGTATATATAATAAAACACACATTTTTAATGTGCTC [CACACA_site1437]	8.01 ± 0.3
AAAATAATATTTAATACACACATAATTATAATATAA [CACACA_site782]	8.48 ± 0.32
TTTTTTTTTTTTGTCACACATATATTTGTATTTATA [CACACA_site5234]	8.58 ± 0.38
TGTATACGCATATGTACACACATATATATGTATATG [CACACA_site3087]	8.65 ± 0.16
CATATACGCAAACACACACACATATATATATATATA [CACACA_site501]	10.2 ± 0.4
ATTCTAATCATATACACACCCATATATATATATATA [CACACA_site1774]	10.3 ± 0.3
AATATGATATATATATGTACATATATATAATATAAT [XGTACX_site3072]	8.52 ± 0.41
AAATTTATAAAGAACACACACATATAAATATAAATA [CACACA_site6174]	8.93 ± 0.49
ATTAATTATGTATTTCAACAAAGAAGTGTTATATAT [GTGCAC_negctrl_site215]	8.49 ± 0.35
TACATACATAAACACACACACACATATATATATATA [CACACA_site8953]	10.1 ± 0.35
GGATAAAATGCTACGAGTACATAAGCATTTTTCCCT [XGTACX_site7796]	8.73 ± 0.35
TAATATCTACATATATGTACATATATATATATATAT [XGTACX_site7979]	9.94 ± 0.4
GTGTGTTGTATATACTGTACATACTTTATATATAGT [XGTACX_site1876]	8.63
TCGTGTTTTAAAAAAATGAAGAAAAGTAAAAAAAAA [XGTACX_negctrl_site23]	8.46 ± 0.67
AATACATTTATGAGCTGTACACATTTATTTGAGCTA [XGTACX_site7695]	8.51 ± 0.27
TATATTAAGAAACACACACACATATATATATATATA [CACACA_site1609]	10.2 ± 0.3
TATATATATAAAATATGTACATAAAATTATTTATTT [XGTACX_site7666]	8.61 ± 0.26
TAAACATAATAATATACACACATATATTGATATATA [CACACA_site2144]	8.18 ± 0.43
CGCATAAAGACAAGAACACACATATAGATTGTAGTA [CACACA_site3693]	8.27 ± 0.49
TTAAATGTTATATATTGTACATATAATATATGTATT [XGTACX_site1492]	8.27 ± 0.19
AATGTGCTCGCTATTACACACTCATTGGGATAAACT [CACACA_site7043]	8.56 ± 0.4
ATATATATATATTGTACACACATTTATGCATATATA [CACACA_site5738]	9.97 ± 0.3
AAAAAAAAAAAAAATACACACACATATATATATATA [CACACA_site8698]	10.1 ± 0.26

Sequence	gcPBM binding intensity (ln)
ACATTTTTTTCATATCGTACATATTATAATATTTTC [XGTACX_site6524]	8.9 ± 0.39
ATAATGTTTTATAATACACACATTATATATATAAAT [CACACA_site6101]	8.4 ± 0.37
TATAAGAGAAGAAGAAAAAAAAGGTTTCTATAGAAA [XGTACX_negctrl_site421]	8.76 ± 0.52
TTTTTTAAATGTATTAAAATTATATATATATATATA [GTGCAC_negctrl_site570]	10.2 ± 0.25
AGTTCAGAATTGAATAGTACATAAATATAACAAAAT [XGTACX_site650]	8.88 ± 0.36
ATAAATTGAAGTAAATTTGACCTTTTTTTTTTTTTT [GTGCAC_negctrl_site354]	8.31 ± 0.27
ATATATATATATACATGTACATATATACATTATATT [XGTACX_site936]	9.99 ± 0.45
TTATTAATATTGCATGCACACTATATAATAATTGAA [CACACA_site8258]	10.11 ± 0.057
TTTAAAATTATAAGGATTAAAAAAAAAAAAAATAAA [CACACA_negctrl_site114]	8.27 ± 0.45
TTATAAATATTCTTGGGTACTTAAGATGATATGTAA [XGTACX_site5496]	8.34 ± 0.39
TATATATATATATATACATGCATATTTTTTATTTTT [TGCATGCA_site464]	10.3 ± 0.31
AACTTATTAAGCCCTCCACATTTCTCTACTACAACT [CACACA_negctrl_site1552]	8.61 ± 0.43
TAAATACATAAATACACACACATATATATATATATA [CACACA_site5549]	10.2 ± 0.35
ATACAACATATATATACACACATATAATAATAATAA [CACACA_site3367]	8.62 ± 0.42
TTTTTATTGTTATAGTTATAATATATTATTTGATTA [XGTACX_negctrl_site27]	8.44 ± 0.4
AACATTATAGGACACACACACACATATATATATATA [CACACA_site4721]	10.3 ± 0.13
AAAGAAAGTACCTTCACACATATAAGAATATAATAT [CACACA_site5214]	8.6 ± 0.52
AAAAAAAAAAAAAAAGTGCATATATAAATATTGTAT [GTGCAC_site9459]	8.62 ± 0.3
TATATATATATATAAACACACATAAATATAAATATA [CACACA_site1121]	10 ± 0.37
CATACATACGGACACACACACATATATATATATATA [CACACA_site5598]	10.2 ± 0.41
TATATTTTACTCTTCACACATATACTCAATTTATAT [CACACA_site5357]	8.94 ± 0.31
